# Reference: PubChem BioAssay
# Activity calls are given as the source filed them.
# Assays:
# [1] = optical density shifts of acrAB sulA E. coli – strain DRC41, OD650, 48 h, E. coli filamentation inducer project, primary screen (AID 1152); conditions: higher = more signal, called active from +8 up or from −8 down;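 further: E. coli MC1000 strain DRC41 lacking acrAB efflux pump and sulA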
# [2] = probe aLefty1 binding on compound microarray – biochemical, small-molecule microarray, 635/667 nm fluorescence, primary screen (AID 1153); conditions: higher = more signal;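 further: score merges spot fluorescence with signal-to-noise ratio from the scanned slide images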
# [3] = plasmodial surface anion channel blockers, osmotic lysis – cell-based, P. falciparum Indochina, OD700, 1 h, primary screen (AID 1154); conditions: P. falciparum Indochina infected RBC osmotic lysis, higher = more signal, called active from +8 up or from −8 down
# [4] = plasmodial surface anion channel blockers, osmotic lysis – cell-based, P. falciparum Indochina, OD700, 2 h, primary screen (AID 1155);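 further: lysis reports solute entry through the parasite surface anion channel PSAC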; conditions: P. falciparum Indochina infected erythrocytes, higher = more signal, called active from +8 up or from −8 down
# [5] = changes in parasitized red cell lysis, either direction – P. falciparum Indochina, OD700, 3 h, PSAC antagonist project, primary screen (AID 1156); conditions: P. falciparum-infected erythrocytes, osmotic lysis, higher = more signal, called active from +8 up or from −8 down
# [6] = plasmodial surface anion channel blockers, osmotic lysis – cell-based, P. falciparum Indochina, OD700, 18 h, primary screen (AID 1157); conditions: P. falciparum Indochina infected erythrocytes, osmotic lysis OD700, 18 h; higher = more signal, called active from +8 up or from −8 down
# [7] = S6 kinase pathway phospho-S6 level changes – cell-based, A549, cytoblot, luminescence, serum-stimulated, primary screen (AID 1158); conditions: 5 h, higher = more signal;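 further: serum-stimulated A549 lung adenocarcinoma cells; signal is phosphorylated S6 detected by cytoblot immunostaining with HRP secondary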
# [8] = target: NADPH oxidase 2 (Homo sapiens) (UniProt P04839); assay: compounds shifting NOX2 Amplex Red fluorescence – cell-based, HEK293-NOX2, PMA-stimulated, NOX inhibitor project, primary screen (AID 1159); conditions: 45 min, higher = more signal, called active from +8 up or from −8 down; further: test concentration not given here
# [9] = target: NADPH oxidase 4 (Homo sapiens) (UniProt Q9NPH5); assay: compounds shifting NOX4 Amplex Red fluorescence – cell-based, HEK293-NOX4, tetracycline-induced, NOX inhibitor project, primary screen (AID 1160); conditions: HEK293-NOX4, Amplex Red H2O2 fluorescence, 45 min; higher = more signal, called active from +8 up or from −8 down
# [10] = target: NADPH oxidase 5 (Homo sapiens) (UniProt Q96PH1); assay: compounds shifting NOX5 Amplex Red fluorescence – cell-based, HEK293-NOX5, NOX inhibitor project, primary screen (AID 1161); conditions: HEK293-NOX5, ionomycin, 45 min, higher = more signal
# [11] = compound effects on lung adenocarcinoma cell viability – A549, calcein-AM fluorescence, 48 h, basal, profiling panel (AID 1162); conditions: higher = more signal; further: test concentration not given here
# [12] = compound effects on differentiated 3T3-L1 adipocyte viability – cell-based, 3T3-L1 adipocytes, calcein-AM fluorescence, 48 h, basal, profiling panel (AID 1163); conditions: 3T3-L1 adipocytes viability, higher = more signal; further: test concentration not given here
# [13] = compound effects on hepatocellular carcinoma cell viability – HepG2, calcein-AM fluorescence, 48 h, basal, profiling panel (AID 1164); conditions: higher = more signal; further: test concentration not given here
# [14] = compound effects on multiple myeloma cell viability – MM1S, calcein-AM fluorescence, 48 h, basal, profiling panel (AID 1165); conditions: higher = more signal; further: test concentration not given here
# [15] = calcein-AM signal in unstimulated myeloma cells – cell-based, calcein-AM fluorescence, 48 h, PK04 Diversity Set, profiling panel (AID 1166); conditions: RPMI8226 myeloma viability, higher = more signal;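 further: cells grown under basal conditions without added stimulus; test concentration not given here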
# [16] = JC-1 mitochondrial signal, unstimulated HepG2 cells – cell-based, JC-1 fluorescence, 24 h, 100 nL compound, profiling panel (AID 1167); conditions: HepG2 mitochondrial potential, higher = more signal; further: test concentration not given here
# [17] = JC-1 mitochondrial signal, unstimulated adipocytes – cell-based, JC-1 fluorescence, 3T3-L1 adipocytes, 24 h, 100 nL compound, profiling panel (AID 1168); conditions: JC-1 mitochondrial fluorescence, higher = more signal, called active from +8 up or from −8 down; further: test concentration not given here
# [18] = JC-1 mitochondrial signal, unstimulated myeloma cells – cell-based, JC-1 fluorescence, RPMI8226, 24 h, 100 nL compound, profiling panel (AID 1169); conditions: JC-1 mitochondrial potential fluorescence, higher = more signal; further: test concentration not given here
# [19] = JC-1 mitochondrial signal, unstimulated MM1S myeloma – cell-based, JC-1 fluorescence, 24 h, 100 nL compound, profiling panel (AID 1170); conditions: MM1S mitochondrial potential, higher = more signal; further: test concentration not given here
# [20] = resazurin metabolic signal in A549 cells – cell-based, resazurin fluorescence, 24 h, PK04 Diversity Set, profiling panel (AID 1171); conditions: A549 viability, higher = more signal, called active from +8 up or from −8 down; further: test concentration not given here
# NADPH oxidase 4 (Homo sapiens), sequence (Q9NPH5 whole entry, looked up): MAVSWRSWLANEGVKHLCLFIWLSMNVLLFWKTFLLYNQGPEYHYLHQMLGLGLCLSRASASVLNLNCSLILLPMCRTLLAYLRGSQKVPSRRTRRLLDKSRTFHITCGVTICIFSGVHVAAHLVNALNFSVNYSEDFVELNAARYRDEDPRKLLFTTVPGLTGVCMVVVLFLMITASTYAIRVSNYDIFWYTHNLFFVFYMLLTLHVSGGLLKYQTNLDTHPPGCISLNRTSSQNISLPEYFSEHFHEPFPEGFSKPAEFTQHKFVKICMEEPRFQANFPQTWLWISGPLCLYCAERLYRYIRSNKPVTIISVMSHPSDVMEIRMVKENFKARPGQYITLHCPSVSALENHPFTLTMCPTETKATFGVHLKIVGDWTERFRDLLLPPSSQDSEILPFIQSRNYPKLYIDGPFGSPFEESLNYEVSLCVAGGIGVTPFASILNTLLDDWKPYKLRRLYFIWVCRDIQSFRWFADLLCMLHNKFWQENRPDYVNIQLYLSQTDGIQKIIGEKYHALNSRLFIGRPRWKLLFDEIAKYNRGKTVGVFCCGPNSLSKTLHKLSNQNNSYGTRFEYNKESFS
# NADPH oxidase 2 (Homo sapiens), sequence (P04839 whole entry, looked up): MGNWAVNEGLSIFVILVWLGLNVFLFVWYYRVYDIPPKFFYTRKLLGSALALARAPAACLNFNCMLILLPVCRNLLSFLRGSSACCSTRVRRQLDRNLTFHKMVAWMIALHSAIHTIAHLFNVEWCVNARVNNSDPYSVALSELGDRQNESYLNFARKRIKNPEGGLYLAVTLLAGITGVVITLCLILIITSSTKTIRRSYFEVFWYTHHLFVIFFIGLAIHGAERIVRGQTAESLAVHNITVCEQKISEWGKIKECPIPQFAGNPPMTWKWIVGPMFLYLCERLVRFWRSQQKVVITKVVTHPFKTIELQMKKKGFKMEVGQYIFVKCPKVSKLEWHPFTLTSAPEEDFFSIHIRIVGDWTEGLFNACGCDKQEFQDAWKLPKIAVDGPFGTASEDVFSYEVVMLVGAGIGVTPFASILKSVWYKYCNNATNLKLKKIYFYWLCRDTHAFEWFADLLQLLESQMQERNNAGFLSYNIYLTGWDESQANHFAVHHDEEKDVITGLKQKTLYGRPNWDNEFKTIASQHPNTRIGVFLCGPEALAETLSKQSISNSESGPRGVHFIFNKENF
# NADPH oxidase 5 (Homo sapiens), sequence (Q96PH1 whole entry, looked up): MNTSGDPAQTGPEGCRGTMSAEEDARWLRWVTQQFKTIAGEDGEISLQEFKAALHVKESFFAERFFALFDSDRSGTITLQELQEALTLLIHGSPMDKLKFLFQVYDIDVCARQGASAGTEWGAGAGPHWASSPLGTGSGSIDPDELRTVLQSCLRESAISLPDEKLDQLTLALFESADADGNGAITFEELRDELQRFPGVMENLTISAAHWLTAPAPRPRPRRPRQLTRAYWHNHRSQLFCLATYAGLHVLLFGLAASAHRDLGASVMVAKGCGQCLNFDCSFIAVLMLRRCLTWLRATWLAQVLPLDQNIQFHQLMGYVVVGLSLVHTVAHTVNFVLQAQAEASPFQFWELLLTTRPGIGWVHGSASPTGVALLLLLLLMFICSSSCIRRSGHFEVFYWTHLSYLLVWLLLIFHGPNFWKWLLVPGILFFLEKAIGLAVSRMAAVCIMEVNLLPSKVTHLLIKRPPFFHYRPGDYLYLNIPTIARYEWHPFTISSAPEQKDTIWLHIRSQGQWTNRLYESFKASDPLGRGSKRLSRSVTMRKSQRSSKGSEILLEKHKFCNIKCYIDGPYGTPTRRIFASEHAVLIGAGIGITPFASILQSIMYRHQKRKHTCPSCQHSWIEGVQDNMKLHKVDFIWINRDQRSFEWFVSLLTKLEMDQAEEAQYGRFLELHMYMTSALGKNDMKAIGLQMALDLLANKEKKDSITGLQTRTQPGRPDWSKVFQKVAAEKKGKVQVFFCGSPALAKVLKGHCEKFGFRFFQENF
Structure (SMILES),z-score [1],composite z-score [2],z-score [3],z-score [4],z-score [5],z-score [6],z-score [7],z-score [8],z-score [9],z-score [10],z-score [11],z-score [12],z-score [13],z-score [14],z-score [15],z-score [16],z-score [17],z-score [18],z-score [19],z-score [20]
COc1ccccc1CN1C(=O)c2ccccc2[C@@H](C(=O)NCc2ccccc2)[C@@H]1c1ccc(CO)cc1,-0.0367 (inactive),0.148,1.8 (inactive),0.566 (inactive),0.708 (inactive),0.205 (inactive),0.161,-1.11 (inactive),0.148 (inactive),-0.707,1.2,0.448,0.292,-0.881,0.47,2.08,0.819 (inactive),-0.288,0.544,0.832 (inactive)
C#CCN(C/C=C/c1ccccc1)[C@H](CO)c1ccccc1,-1.3 (inactive),-0.241,6.86 (inactive),0.893 (inactive),0.0025 (inactive),0.305 (inactive),-0.617,0.403 (inactive),0.04 (inactive),-3.98,-1.94,-0.27,-1.76,-2.02,-1.96,-2.74,-0.471 (inactive),-0.746,0.0614,-0.96 (inactive)
O=C1O[C@H](c2ccccc2)[C@H](c2ccccc2)N2[C@H]1[C@@H](C(=O)NC[C@H](O)c1ccccc1)[C@]1(C(=O)Nc3ccccc31)[C@H]2c1ccc(O)cc1,0.281 (inactive),0.0191,2.49 (inactive),1.29 (inactive),-0.214 (inactive),1.29 (inactive),-0.482,-0.0983 (inactive),-0.705 (inactive),0.152,-0.184,0.279,-0.454,-2.03,-3.84,-3.2,-0.104 (inactive),-0.933,-1.03,-0.377 (inactive)
O=C(O)[C@@]1(CCS(=O)(=O)c2ccccc2)N=C(c2ccc(OCCCO)cc2)O[C@H]1c1ccccc1,0.183 (inactive),0.0458,22.6 (active),4.96 (inactive),0.178 (inactive),0.789 (inactive),-0.238,-0.333 (inactive),1.66 (inactive),1.26,-0.932,0.784,-0.258,-0.839,-1.04,0.591,-0.249 (inactive),-0.178,-0.51,0.761 (inactive)
COC(=O)[C@@]1(Cc2ccc(OC)cc2)[C@H]2c3cc(C(=O)N4CCCC4)n(CCCNc4ncc(C(F)(F)F)cc4Cl)c3C[C@H]2CN1C(=O)c1ccccc1,-1.46 (inactive),0.982,10.1 (active),1.37 (inactive),2.15 (inactive),1.13 (inactive),-0.0195,0.128 (inactive),0.577 (inactive),1.65,-1.54,-1.03,-0.841,-1.9,-4.57,0.261,-1.31 (inactive),-0.873,-1.28,-0.577 (inactive)
CC(C)NC(=O)[C@@H]1c2ccccc2C(=O)N(C(C)C)[C@H]1c1ccc(CO)cc1,1.17 (inactive),-0.228,3.85 (inactive),1.18 (inactive),0.151 (inactive),0.207 (inactive),0.0843,0.274 (inactive),0.614 (inactive),0.964,0.772,0.0383,1.8,0.333,0.947,1.59,-0.423 (inactive),-0.104,-0.952,0.842 (inactive)
Cc1ccc(/C=C/C=O)cc1,1.24 (inactive),-0.22,0.248 (inactive),0.0672 (inactive),-0.0637 (inactive),0.0324 (inactive),-0.139,-0.225 (inactive),-0.104 (inactive),1.17,0.572,-0.106,0.935,0.858,0.532,1.34,-0.111 (inactive),-0.758,0.427,-0.64 (inactive)
O=C(NCCN1CCOCC1)[C@@H]1c2ccccc2C(=O)N(Cc2cc(C(F)(F)F)cc(C(F)(F)F)c2)[C@H]1c1ccc(CO)cc1,-0.0112 (inactive),0.0479,2.81 (inactive),1.44 (inactive),0.591 (inactive),0.526 (inactive),-0.474,-0.0635 (inactive),0.271 (inactive),2.36,1.79,-0.587,1.82,0.266,-0.0119,2.85,0.252 (inactive),-0.021,-0.227,0.0288 (inactive)
COC(=O)[C@@]1(Cc2ccccc2)[C@H]2c3cc(C(=O)N4CCCC4)n(Cc4c(CO)[nH]cc(C)c4=O)c3C[C@H]2CN1C(=O)c1ccccc1,-1.73 (inactive),-0.0971,0.315 (inactive),0.32 (inactive),1.27 (inactive),0.397 (inactive),-0.289,0.562 (inactive),-0.976 (inactive),-2.9,-1.45,-0.412,-0.844,-0.662,-2.04,-0.401,-0.276 (inactive),-0.797,-0.444,0.739 (inactive)
CC=CC(O)C1C=CC2C(=O)N(C)C(=O)C2N1N(c1ccccc1)c1ccccc1 (stereo not given),-1.3 (inactive),-0.101,-0.553 (inactive),0.603 (inactive),-0.461 (inactive),1.12 (inactive),-0.674,-0.633 (inactive),-0.176 (inactive),-0.111,-0.716,-1.7,-0.967,0.13,0.0318,-0.0443,-0.149 (inactive),-0.372,-0.106,-0.522 (inactive)
O=C1OCC=C[C@H]2OC34C=CCN(CCN5CCOCC5)C(=O)[C@H]3N(CCO)C(=O)[C@@H]4[C@@H]12 (stereo not given in full),-0.738 (inactive),-0.279,0.418 (inactive),0.009 (inactive),-0.392 (inactive),0.33 (inactive),-0.822,1.4 (inactive),0.628 (inactive),1.72,-0.157,0.196,0.804,-0.635,-0.253,-0.464,0.00617 (inactive),-0.299,0.292,-0.124 (inactive)
COC(=O)[C@@]1(Cc2ccc(OC)cc2)[C@H]2c3cc(C(=O)N4CCCC4)n(CCSCCO)c3C[C@H]2CN1C(=O)c1ccccc1,-1.34 (inactive),0.399,2.07 (inactive),0.142 (inactive),-0.0464 (inactive),0.667 (inactive),-0.0335,0.354 (inactive),-1.04 (inactive),-0.201,-0.35,0.319,-0.814,-2.68,-0.804,1.5,-1.29 (inactive),-0.689,0.168,1.57 (inactive)
NC(=O)[C@@H]1[C@H]2C(=O)O[C@H](c3ccccc3)[C@H](c3ccccc3)N2[C@H](c2ccc(O)cc2)[C@@]12C(=O)Nc1ccc(C#CC3=CCCCC3)cc12,-1.1 (inactive),1.47,1.78 (inactive),1.07 (inactive),-0.491 (inactive),1.27 (inactive),-0.7,0.615 (inactive),0.196 (inactive),-0.325,-1.42,-0.0881,-5.06,-3.27,-4.17,-3.59,-1.58 (inactive),-0.88,-1.94,-0.274 (inactive)
COCCOC(=O)N1C(=O)[C@@]2(c3cc(C#CC4(O)CCCCCC4)ccc31)[C@H](c1ccccc1OCCO)N1[C@H](c3ccccc3)[C@H](c3ccccc3)OC(=O)[C@H]1[C@@H]2C(=O)N1CCc2cc(OC)c(OC)cc2C1,0.109 (inactive),0.379,2.53 (inactive),0.888 (inactive),0.467 (inactive),0.773 (inactive),0.495,1.25 (inactive),0.534 (inactive),1.82,-0.329,0.346,-0.011,-0.889,-1.76,-0.0229,0.0348 (inactive),-0.686,-1.14,0.512 (inactive)
O=C(O)[C@H]1C[C@H]2C(=O)N3CCC[C@H]3C(=O)N2[C@H]1c1ccc(O)cc1,0.852 (inactive),-0.121,1.9 (inactive),0.0196 (inactive),-6.59 (inactive),0.104 (inactive),-0.275,0.583 (inactive),0.16 (inactive),0.932,0.835,0.469,0.0504,-0.8,0.0046,1.38,-0.0658 (inactive),-0.703,-0.22,0.799 (inactive)
COC(=O)C(CC#Cc1ccc2c(c1)[C@]1(C(=O)N2)[C@H](c2ccc(O)cc2)N2[C@H](c3ccccc3)[C@H](c3ccccc3)OC(=O)[C@H]2[C@@H]1C(=O)N1CCN(c2ncccn2)CC1)C(=O)OC,0.347 (inactive),0.027,5.42 (inactive),0.658 (inactive),1.93 (inactive),0.515 (inactive),0.355,1.91 (inactive),0.857 (inactive),1.54,-0.112,-0.274,0.9,-2.43,-4.48,-0.758,0.999 (inactive),-1.07,-2.02,-0.558 (inactive)
OB1C=CCC(CCc2ccccc2)O1 (stereo not given),3.28 (inactive),-0.0651,-0.263 (inactive),-0.649 (inactive),-1.32 (inactive),-2.19 (inactive),0.946,-1.05 (inactive),0.69 (inactive),1.22,0.345,0.638,0.36,0.293,0.364,1.39,0.244 (inactive),-0.855,0.954,-1.01 (inactive)
O=C(NC1CC1)[C@@H]1c2ccccc2C(=O)N(C2Cc3ccccc3C2)[C@H]1c1ccc(CO)cc1,0.412 (inactive),-0.0377,2.06 (inactive),0.208 (inactive),0.531 (inactive),-0.112 (inactive),-0.153,0.0375 (inactive),0.108 (inactive),-0.717,0.201,0.526,0.116,0.62,-0.987,2.96,0.832 (inactive),0.0519,0.339,0.888 (inactive)
